The nature of assay [1]: stimulators of nuclear beta-catenin in C2C12, primary screen, imaging, WNT3A-conditioned medium, mouse C2C12, NPC library (AID 1117326; in the data active means nuclear beta-catenin stimulation mostly above about 4.2%, no sharp cut-off; inactive means mostly below about 10%; further: reference of the scale not given here). Particulars: stronger effect = higher value.
Assay [2] can be described thus: stimulators of insulin release from INS-1E, primary screen, cell-based, 5 mM glucose, NPC library (AID 1117329;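 active means compound raises insulin release from rat beta cells at 5 mM glucose, no numeric limit stated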; further: reference of the scale not given here). The settings on record: rat INS-1E insulin secretion, at 10 µM, stronger effect = higher value.
Assay [3] can be described thus: growth inhibition of GSK3B-pretreated HCT116 cells – cell-based, CellTiter-Glo, 0.2 to 20 µM (AID 1117336;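 active means compounds lowering colon cancer cell viability after pretreatment blocking the GSK3B kinase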). Particulars: HCT116 viability after GSK3B inhibitor, at 20 µM, stronger effect = higher value.
Assay [4] in a line: inhibition of endothelial tube formation, primary screen, imaging, VEGF stimulated, CD31 staining, tube area, NPC library (AID 1117340). The settings on record: VEGF-stimulated ADSC/ECFC co-culture, at 10 µM, stronger effect = higher value.
Assay [5] can be described thus: glucagon-like peptide 1 release enhancers, primary assay, NCI-H716 cell line, NPC library (AID 1117341;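 active means compound raises GLP1 secretion from the human gut endocrine cells, with no numeric limit stated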; further: reference of the scale not given here). Particulars: NCI-H716 cells, at 10 µM, stronger effect = higher value.
Assay [6] is described as follows: HCT116 colon cancer cell growth inhibition, primary screen, CellTiter-Glo luminescence, NPC library (AID 1117342;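 active means compounds that lower survival of HCT116 colon cancer cells in the luminescence readout, no numeric limit stated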). Particulars: at 20 µM (top of the series).
The nature of assay [7]: CellTiter-Glo luminescent readout of SW480 viability loss, NPC library primary (AID 1117343;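 active means compounds that lower viability of the colon cancer cells in the luminescence readout, with no numeric limit stated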). The settings on record: CellTiter-Glo luminescence; at 20 µM (top of the series). (ATP-based viability assays read luminescence as a measure of living cells.)
Assay [8] can be described thus: decreased DLD-1 cellular survival, CellTiter-Glo luminescent readout, NPC compound collection, primary HTS (AID 1117346;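 active means compounds that lower survival of DLD-1 colon cancer cells in the luminescence readout, no cutoff given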). Particulars: DLD-1 viability, CellTiter-Glo luminescence; at 20 µM (top of the series).

The results in this text go back to PubChem BioAssay.

Activity calls are given as the source filed them.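 How the source made its calls, unless noted: active means compound that reduces growth-factor-driven endothelial tube area in a mixed cell culture, no cutoff stated; inactive means the rest.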

Regarding `CC(C)=C[C@@H]1[C@@H](C(=O)OCc2coc(Cc3ccccc3)c2)C1(C)C`, the nuclear beta-catenin stimulation in assay [1] (at 10 µM) was 0.3% (inactive); in assay [1] (stimulation, at 2 µM), 0.4%. The insulin secretion stimulation in assay [2] was -3.4% (inactive). For the same compound, in assay [3], the viability decrease is 14.7% (inactive). For the same compound, in assay [4], the tube area decrease was 12.6% (inactive). Moreover, the GLP1 secretion stimulation in assay [5] was -0.4% (inactive). In assay [6], the inhibition of viability was 12.9% (inactive). For the same compound, the results for the viability decrease (inhibition) in assay [7] and in assay [8] were 87.8% (active) and 23.4% (inactive), respectively.
In the case of `Nc1ccccc1C(=O)OCC(O)CO` (stereo not drawn), the nuclear beta-catenin stimulation in assay [1] (at 10 µM) was 3.1% (inactive); in assay [1] (stimulation, at 2 µM), 3.4%. The insulin secretion stimulation in assay [2] was -1.4% (inactive). For the same compound, in assay [3], the viability decrease is -40% (inactive). Moreover, in assay [4], the tube area decrease was 21.1% (inactive). Further, the GLP1 secretion stimulation in assay [5] is -1.2% (inactive). Besides, the inhibition of viability in assay [6] is -0.1% (inactive). In addition, the viability decrease (inhibition) in assay [7] was -4.5% (inactive); in assay [8], -4.9% (inactive).
For `COC1CC(=C(c2cccs2)c2cccs2)C[N+](C)(C)C1` (stereo not drawn), the nuclear beta-catenin stimulation in assay [1] (at 10 µM) was -1.6% (inactive); in assay [1] (stimulation, at 2 µM), 1.1%. In assay [2], the insulin secretion stimulation was 0.1% (inactive). For the same compound, the viability decrease in assay [3] was -13.9% (inactive). Also, the tube area decrease in assay [4] was 10.1% (inactive). Besides, the GLP1 secretion stimulation in assay [5] was -0.6% (inactive). In assay [6], the inhibition of viability was 8.3% (inactive). In addition, the viability decrease (inhibition) in assay [7] was -2.9% (inactive); in assay [8] it was -0.4% (inactive).
`O=C1OC(CCN2CCCCC2)OC1(c1ccccc1)c1ccccc1` (stereo not drawn): the nuclear beta-catenin stimulation was 15% (inactive) in assay [1] (at 10 µM) and 0.5% in assay [1] (stimulation, at 2 µM). Also, the insulin secretion stimulation in assay [2] is 5.9% (inactive). In assay [3], the viability decrease is 0.7% (inactive). Further, the tube area decrease in assay [4] was 6% (inactive). Further, the GLP1 secretion stimulation in assay [5] was 4.4% (inactive). In addition, the inhibition of viability in assay [6] is 1.1% (inactive). For the same compound, the viability decrease (inhibition) in assay [7] was 15% (inactive); in assay [8], 92.8% (active).
For `CC(C)(C)c1cc(O)ccc1O`, the nuclear beta-catenin stimulation in assay [1] (at 10 µM) is 2.1% (inactive); in assay [1] (stimulation, at 2 µM) it was 2.2%. In assay [2], the insulin secretion stimulation is 0% (inactive). The viability decrease in assay [3] is 11.8% (inactive). In addition, the tube area decrease in assay [4] was 50.3% (active). In assay [5], the GLP1 secretion stimulation is -1% (inactive). Also, the inhibition of viability in assay [6] is -45.9% (inactive). In addition, the figures for the viability decrease (inhibition) in assay [7] and in assay [8] were 17.3% (inactive) and -12% (inactive), respectively.
In the case of `C[C@]12CC[C@H]3[C@@H](CCC4=CC(=O)CC[C@@H]43)[C@@H]1CC[C@@H]2OC(=O)CCc1ccco1`, the nuclear beta-catenin stimulation is 2.9% (inactive) in assay [1] (at 10 µM) and 1% in assay [1] (stimulation, at 2 µM). Besides, the insulin secretion stimulation in assay [2] was 2.5% (inactive). Also, the viability decrease in assay [3] was -67% (inactive). Further, the tube area decrease in assay [4] was 47.2% (active). Further, in assay [5], the GLP1 secretion stimulation was -3.2% (inactive). In addition, the inhibition of viability in assay [6] was 23.6% (inactive). Besides, the values for the viability decrease (inhibition) in assay [7] and in assay [8] were 37.2% (inactive) and 14.9% (inactive), respectively.
As to `CCC(CC)(CNC(=O)CCCO)c1cccc(OC)c1`, the nuclear beta-catenin stimulation in assay [1] (at 10 µM) was -1.1% (inactive); in assay [1] (stimulation, at 2 µM), -0.7%. In addition, the insulin secretion stimulation in assay [2] was 0.4% (inactive). Besides, the viability decrease in assay [3] is -15.7% (inactive). Also, the tube area decrease in assay [4] is 11.5% (inactive). In assay [5], the GLP1 secretion stimulation is -1.4% (inactive). Besides, in assay [6], the inhibition of viability is -6.33% (inactive). Also, the results for the viability decrease (inhibition) in assay [7] and in assay [8] were -5.8% (inactive) and -6.4% (inactive), respectively.
For the compound `CCN(CC)C(=O)N[C@@H]1C=C2c3cccc4[nH]cc(c34)C[C@@H]2N(C)C1`, the nuclear beta-catenin stimulation is 0.6% (inactive) in assay [1] (at 10 µM) and -0.6% in assay [1] (stimulation, at 2 µM). For the same compound, the insulin secretion stimulation in assay [2] was 2.6% (inactive). Further, the viability decrease in assay [3] is 8.2% (inactive). In addition, in assay [4], the tube area decrease is -8.2% (inactive). The GLP1 secretion stimulation in assay [5] is -1% (inactive). Also, the inhibition of viability in assay [6] is 12.2% (inactive). In addition, the viability decrease (inhibition) is -11.8% (inactive) in assay [7] and -5.3% (inactive) in assay [8].
Regarding `C[C@H]1CNCCc2ccc(Cl)cc21`, the nuclear beta-catenin stimulation was 2.8% (inactive) in assay [1] (at 10 µM) and 0.8% in assay [1] (stimulation, at 2 µM). Also, the insulin secretion stimulation in assay [2] was 16.9% (inactive). In assay [3], the viability decrease is -1.35% (inactive). The tube area decrease in assay [4] is -10.5% (inactive). Further, the GLP1 secretion stimulation in assay [5] is 6.1% (inactive). For the same compound, the inhibition of viability in assay [6] was 1.7% (inactive). The viability decrease (inhibition) in assay [7] was 45.3% (inactive); in assay [8], 0.95% (inactive).
With `Oc1ccc(Cl)cc1Cc1ccccc1`, the nuclear beta-catenin stimulation in assay [1] (at 10 µM) was 0.2% (inactive); in assay [1] (stimulation, at 2 µM), 0.1%. In addition, the insulin secretion stimulation in assay [2] is 0.7% (inactive). Also, in assay [3], the viability decrease was 38.4% (inactive). For the same compound, the tube area decrease in assay [4] was 4.6% (inactive). In assay [5], the GLP1 secretion stimulation is 38% (active). Besides, the inhibition of viability in assay [6] is -2.2% (inactive). Besides, the viability decrease (inhibition) in assay [7] was 118% (active); in assay [8], 85.4% (active).
On to `NCC(O)c1cccc(O)c1` (stereo not drawn), for which the nuclear beta-catenin stimulation in assay [1] (at 10 µM) was -0.9% (inactive); in assay [1] (stimulation, at 2 µM) it was 0.5%. The insulin secretion stimulation in assay [2] is 0.5% (inactive). For the same compound, in assay [3], the viability decrease is -15% (inactive). Besides, the tube area decrease in assay [4] is -16.5% (inactive). Besides, the GLP1 secretion stimulation in assay [5] was 2.9% (inactive). Besides, the inhibition of viability in assay [6] was 4.5% (inactive). The viability decrease (inhibition) in assay [7] was 4.3% (inactive); in assay [8], 5.4% (inactive).
In the case of `CCN(CCO)CCn1c(Cc2ccccc2)nc2c1c(=O)n(C)c(=O)n2C`, the nuclear beta-catenin stimulation is -2% (inactive) in assay [1] (at 10 µM) and 0% in assay [1] (stimulation, at 2 µM). In addition, the insulin secretion stimulation in assay [2] is 3% (inactive). For the same compound, in assay [3], the viability decrease is -6% (inactive). Moreover, the tube area decrease in assay [4] was 4.3% (inactive). Also, the GLP1 secretion stimulation in assay [5] was -5.3% (inactive). Also, the inhibition of viability in assay [6] is 6.4% (inactive). In addition, the viability decrease (inhibition) was 15.1% (inactive) in assay [7] and 4.2% (inactive) in assay [8].
Turning to `CCS(=O)(=O)C(C)(C)S(=O)(=O)CC`, the nuclear beta-catenin stimulation in assay [1] (at 10 µM) was -0.7% (inactive); in assay [1] (stimulation, at 2 µM), 1.4%. Further, the insulin secretion stimulation in assay [2] is -0.1% (inactive). In addition, in assay [3], the viability decrease was 2.1% (inactive). Also, in assay [4], the tube area decrease was -6.6% (inactive). For the same compound, the GLP1 secretion stimulation in assay [5] was -1.4% (inactive). Besides, the inhibition of viability in assay [6] is -17.9% (inactive). The viability decrease (inhibition) in assay [7] was -3.1% (inactive); in assay [8], -0.85% (inactive).
On to `NCCS[As](SCCN)c1ccc(Nc2nc(N)nc(N)n2)cc1`, for which the nuclear beta-catenin stimulation in assay [1] (at 10 µM) was -1.4% (inactive); in assay [1] (stimulation, at 2 µM), -0.4%. The insulin secretion stimulation in assay [2] was 0.6% (inactive). For the same compound, the viability decrease in assay [3] is -8.2% (inactive). Besides, in assay [4], the tube area decrease is 21.9% (inactive). Besides, the GLP1 secretion stimulation in assay [5] was -3.3% (inactive). Moreover, the inhibition of viability in assay [6] was 0.1% (inactive). The values for the viability decrease (inhibition) in assay [7] and in assay [8] were -3.2% (inactive) and -34.2% (inactive), respectively.
Take `C1CCC(NC2CCCCC2)CC1`: the nuclear beta-catenin stimulation in assay [1] (at 10 µM) is 1.5% (inactive); in assay [1] (stimulation, at 2 µM), 2%. Moreover, in assay [2], the insulin secretion stimulation is 1.3% (inactive). Moreover, the viability decrease in assay [3] was -4.15% (inactive). In addition, the tube area decrease in assay [4] is -1.6% (inactive). The GLP1 secretion stimulation in assay [5] was 0.1% (inactive). Besides, the inhibition of viability in assay [6] was 7.9% (inactive). For the same compound, the viability decrease (inhibition) in assay [7] was -22% (inactive); in assay [8], -4.45% (inactive).
Regarding `CCCCNC(C)(C)[P+](=O)O`, the nuclear beta-catenin stimulation in assay [1] (at 10 µM) was -0.8% (inactive); in assay [1] (stimulation, at 2 µM), -0.8%. Moreover, in assay [2], the insulin secretion stimulation was -2.5% (inactive). In assay [3], the viability decrease is -0.6% (inactive). In addition, the tube area decrease in assay [4] was -26.4% (inactive). The GLP1 secretion stimulation in assay [5] was -3.9% (inactive). For the same compound, the inhibition of viability in assay [6] is -4.7% (inactive). In addition, the viability decrease (inhibition) in assay [7] is 1.4% (inactive); in assay [8], -4.2% (inactive).
Consider `CC(C)(C)NC[C@H](O)c1ccc(O)cc1Cl`, for which the nuclear beta-catenin stimulation in assay [1] (at 10 µM) was 0.3% (inactive); in assay [1] (stimulation, at 2 µM) it was -0.2%. Moreover, the insulin secretion stimulation in assay [2] was 7.2% (inactive). Also, in assay [3], the viability decrease was 13.2% (inactive). The tube area decrease in assay [4] was -4.4% (inactive). Moreover, the GLP1 secretion stimulation in assay [5] is 5.5% (inactive). Further, the inhibition of viability in assay [6] is 35.7% (inactive). Besides, the viability decrease (inhibition) in assay [7] is 37.1% (inactive); in assay [8], 8.8% (inactive).
